The structures appear in SMILES notation. Values without a mark were called inactive. Results filed as inconclusive are left out. The source made the active and inactive calls. Unless noted, the call rests on the fitted dose curve; in most records, active means well fitted curve in either direction with a large enough effect (not every such curve was filed as active); inconclusive means small, poorly fitted or top-dose-only effect, or another doubt; inactive means flat fitted curve, though single readings scatter.

These results are taken from PubChem BioAssay (NCATS).

The target in assay [1] is Lysosomal acid glucosylceramidase (Homo sapiens) (UniProt P04062). The assay can be described thus: Glucocerebrosidase-p2 (AID 348; in the data active means potency below about 10 µM; further: potency means the concentration at half of the fitted maximal effect). The following applies: purified GBA, blue fluorogenic substrate, 40 min. In outline:
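Normal human glucocerebrosidase (0.2 nM) with blue fluorogenic substrate (80 uM final) in citrate/phosphate pH 5.9 with 10mM sodium taurocholate, 0.01% tween-20; 40 min RT, NaOH/glycine stop; fluorescence Ex 365/Em 440; AC50 from a titration from 0.6 nM upwards.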

The nature of assay [2]: AP1 Signaling Pathway (AID 357). Further: on the % scale 0 is the no-effect control and ±100 the full control effect. The note with it: ME-180 AP-1-bla reporter, EGF-induced, beta-lactamase ratio, 5 h; at 7.69 µM (top of the series) unless noted. The procedure, abridged: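 AP-1-bla ME-180 cells, Opti-MEM + 0.5% dialyzed FBS, plated overnight 37 °C. Cpd titration + EC50 EGF, 5 h 37 °C. CCF4 2.5 h RT; ex 405, em 460/530 ratio → %activity, AC50.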
Assay [3] deals with Cytochrome P450 1A2 (Homo sapiens) (UniProt P05177). The assay can be described thus: p450-cyp1a2 (AID 410; calls by dose curve; further: potency means the concentration at half of the fitted maximal effect;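 on activity change, negative = inhibition: -100% = full effect of reference inhibitor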). The note with it: recombinant CYP1A2, luciferin-ME demethylation, luminescence; series mostly up to 11.4 µM. In outline:
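Read-out is luminescence from luciferin produced by CYP1A2 demethylation of Luciferin-ME (100uM, at Km). Detection reagent stopped the 60 min NADPH-dependent reaction; signals were normalized to 57 uM furafylline.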

The nature of assay [4]: Stat Signaling Pathway (AID 446).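 Further: ME-180 cervical cancer cells given 40 pM IL-6 alongside compound; SIE-controlled beta-lactamase reporter measured as 460/530 nm FRET emission ratio; on the % scale 0 is the no-effect control and ±100 the full control effect.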 The following applies: ME-180 (cervical carcinoma) SIE beta-lactamase reporter, IL-6 stimulated, 5 h; at 7.69 µM (top of the series) unless noted. The procedure, abridged: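 Emission at 460 and 530 nm (excitation 405 nm) reports SIE-controlled beta-lactamase in ME-180 cells. Cells received compound with 40 pM IL-6 for 5 hrs at 37 C; data scaled between 300 pM IL-6 and 125 nM JAK-inhibitor controls.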

Assay [5] has as its target Glucocorticoid receptor (Homo sapiens) (UniProt P04150). Description: GR-GFP Redistribution (AID 450;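 active means compounds whose dose series gives a full or clear partial fitted curve of increased nuclear translocation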; further: potency means the concentration at half of the fitted maximal effect). The following applies: U2OS GR-GFP nuclear translocation, laser cytometry, 2 h.
For assay [6] the target is unchanged. The assay can be described thus: GR-EFC Redistribution (AID 451; calls by dose curve; further: potency means the concentration at half of the fitted maximal effect). The following applies: CHO-K1 GR-EFC translocation, beta-gal luminescence, 2 h. The procedure, abridged: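 CHO-K1 cells stably expressing nuclear-localized β-gal enzyme acceptor and GR fused C-terminally to the enzyme donor fragment; ligand-driven nuclear translocation restores β-gal by complementation. Compounds titrated up to 46 uM final, 2 h at 37 °C; luminescence read.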

The target in assay [7] is Mitogen-activated protein kinase 10 (Mus musculus) (UniProt Q61831). Description: JNK3 AlphaScreen Assay (AID 530).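 Further: kinase came from lysate of stimulated human HepG2 cells; on the % scale 0 is the no-effect control and ±100 the full control effect.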 The following applies: JNK3 lysate, c-Jun phosphorylation; series mostly up to 11.4 µM. The procedure, abridged: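 Biotinylated GST-cJun(1-79) served as substrate for JNK3 in HepG2 lysates stimulated with IL-1beta and TNF-alpha. ATP was 10 uM final, pH 7.6. Ser73 phosphorylation was quantified by AlphaScreen (680 nm excitation).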
For orientation: In Alpha technology, singlet oxygen from a donor bead excites a nearby acceptor bead.

Assay [8] deals with 3',5'-cyclic-AMP phosphodiesterase 4B (Homo sapiens) (UniProt Q07343). The assay can be described thus: qHTS Assay for Inhibitors of PDE-IV (AID 607; active means well fitted activation curve with a large enough effect in the main read-out, with a control signal flat, not every such curve was filed as active; further: % of control where 0% means no effect). The following applies: HEK293 ACTOne CNG channel cells, membrane potential fluorescence; series mostly up to 22.9 µM. The procedure, abridged:
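The readout is membrane depolarisation from a cAMP-sensing CNG channel, detected with a potential dye at ex 535/em 590. Cells were HEK293-derived (endogenous PDE-IV) at 1000 cells/well, titrated up to 22.9 uM final.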
Background: In qHTS, concentration-response curves come from the screen itself.

Assay [9] addresses Cytochrome P450 2D6 (Homo sapiens) (UniProt P10635). The assay can be described thus: qHTS Assay for Inhibitors and Substrates of Cytochrome P450 2D6 (AID 891; active means well fitted curve in the direction sought with a large enough effect; an effect the other way counts as inactive or inconclusive; further: potency means the concentration at half of the fitted maximal effect; nearly all actives have a fitted effect of over 60% in size). The following applies: recombinant CYP2D6, luciferin-ME EGE luminescence; series mostly up to 11.4 µM. The procedure, abridged: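 Luminescent read-out of luciferin formed by 5 nM human CYP2D6 demethylating 30 uM Luciferin-ME EGE (Km level) over 60 min at room temperature after NADPH regeneration addition. Data normalized to full inhibition by 1.43 uM quinidine.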

In assay [10] the target is Cytochrome P450 2C19 (Homo sapiens) (UniProt P33261). Description: qHTS Assay for Inhibitors and Substrates of Cytochrome P450 2C19 (AID 899; active means well fitted curve in the direction sought with a large enough effect; an effect the other way counts as inactive or inconclusive; further: potency means the concentration at half of the fitted maximal effect; nearly all actives have a fitted effect of over 60% in size). The following applies: recombinant CYP2C19, luciferin-H EGE luminescence; series mostly up to 11.4 µM. In outline:
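Human CYP2C19 (5nM) with Luciferin-H EGE at 10uM (its KM) in 50mM KPO4 was preincubated with compound for 10 min at 37C. NADPH regeneration started a 60 min 37C reaction. Luciferin was read by luminescence, normalized to 57uM ketoconazole.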

The target of assay [11] is Cytochrome P450 3A4 (Homo sapiens) (UniProt P08684). Description: qHTS Assay for Inhibitors and Substrates of Cytochrome P450 3A4 (AID 884; active means well fitted curve in the direction sought with a large enough effect; an effect the other way counts as inactive or inconclusive; further: potency means the concentration at half of the fitted maximal effect; nearly all actives have a fitted effect of over 50% in size). The following applies: recombinant CYP3A4, Luciferin-PPXE luminescence; series mostly up to 57.1 µM. The procedure, abridged: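 Luminescent readout of luciferin produced by CYP3A4 (20 nM) dealkylation of Luciferin-PPXE, 25 uM (its KM). NADPH-driven reaction ran 60 min at RT after 10 min compound preincubation; data scaled to 57 uM ketoconazole as 100% inhibition.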
Chain of Cytochrome P450 3A4 (Homo sapiens) (P08684 whole entry, looked up): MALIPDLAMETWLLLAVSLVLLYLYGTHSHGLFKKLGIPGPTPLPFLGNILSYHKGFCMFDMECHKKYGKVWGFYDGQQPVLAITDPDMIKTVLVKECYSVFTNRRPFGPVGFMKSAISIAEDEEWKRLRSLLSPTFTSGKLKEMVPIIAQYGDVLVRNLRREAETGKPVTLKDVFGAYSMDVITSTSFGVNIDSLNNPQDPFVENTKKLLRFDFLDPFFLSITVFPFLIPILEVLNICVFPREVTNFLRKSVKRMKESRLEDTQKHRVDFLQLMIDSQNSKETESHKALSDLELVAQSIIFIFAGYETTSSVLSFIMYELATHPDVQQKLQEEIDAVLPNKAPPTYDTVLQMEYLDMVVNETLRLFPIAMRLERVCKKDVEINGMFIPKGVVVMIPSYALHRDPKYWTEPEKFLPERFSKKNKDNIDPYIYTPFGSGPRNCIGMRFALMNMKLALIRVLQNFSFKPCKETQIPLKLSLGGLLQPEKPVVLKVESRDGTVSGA

Assay [12] shares this target. The assay can be described thus: qHTS Assay for Activators of Cytochrome P450 3A4 (AID 885; active means well fitted curve in the direction sought with a large enough effect; an effect the other way counts as inactive or inconclusive; further: nearly all actives have a fitted effect of over 65% in size). The note with it: recombinant CYP3A4, Luciferin-PPXE luminescence, 60 min; series mostly up to 11.4 µM. The procedure, abridged: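 Activators are scored by enhanced luminescence from CYP3A4 conversion of luciferin-PPXE (25uM, equal to KM) to luciferin, after 60 min at RT with an NADPH-regenerating system.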

Assay [13] addresses Cytochrome P450 2C9 (Homo sapiens) (UniProt P11712). Description: qHTS Assay for Inhibitors and Substrates of Cytochrome P450 2C9 (AID 883; active means well fitted curve in the direction sought with a large enough effect; an effect the other way counts as inactive or inconclusive; further: potency means the concentration at half of the fitted maximal effect; nearly all actives have a fitted effect of over 60% in size). The following applies: recombinant CYP2C9, luciferin-H luminescence, 60 min; series mostly up to 11.4 µM. The procedure, abridged: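 Human CYP2C9 (10nM) hydroxylated Luciferin-H (100uM, at its KM) to luciferin in 25mM KPO4. Compound was preincubated 10 min at 37C, then NADPH regeneration started a 60 min reaction at 37C. Luminescence was read after detection reagent, normalized to 57uM sulphaphenazole.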

Chain of Glucocorticoid receptor (Homo sapiens) (P04150 whole entry, looked up, the tested form may be a part): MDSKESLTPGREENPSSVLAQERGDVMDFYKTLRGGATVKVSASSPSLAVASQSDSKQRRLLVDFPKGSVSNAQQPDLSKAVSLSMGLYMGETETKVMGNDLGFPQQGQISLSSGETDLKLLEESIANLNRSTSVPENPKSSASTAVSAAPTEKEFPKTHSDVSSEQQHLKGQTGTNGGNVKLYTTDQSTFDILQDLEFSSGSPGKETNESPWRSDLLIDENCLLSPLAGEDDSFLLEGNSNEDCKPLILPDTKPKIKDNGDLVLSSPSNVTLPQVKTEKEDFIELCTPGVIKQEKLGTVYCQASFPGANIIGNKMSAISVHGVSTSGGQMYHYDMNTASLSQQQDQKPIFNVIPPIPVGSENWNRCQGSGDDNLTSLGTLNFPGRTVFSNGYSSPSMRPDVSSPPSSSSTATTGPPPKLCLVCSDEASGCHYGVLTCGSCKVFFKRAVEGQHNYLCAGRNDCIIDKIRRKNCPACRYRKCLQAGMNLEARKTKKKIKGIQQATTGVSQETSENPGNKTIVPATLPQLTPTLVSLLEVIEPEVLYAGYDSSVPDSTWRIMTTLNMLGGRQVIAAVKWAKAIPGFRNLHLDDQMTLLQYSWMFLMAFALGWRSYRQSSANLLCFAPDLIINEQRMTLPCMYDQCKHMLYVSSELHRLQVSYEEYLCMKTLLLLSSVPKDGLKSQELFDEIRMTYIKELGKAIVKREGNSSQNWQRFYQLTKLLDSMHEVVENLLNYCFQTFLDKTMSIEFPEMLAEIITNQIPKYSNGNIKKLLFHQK
Chain of Cytochrome P450 2D6 (Homo sapiens) (P10635 whole entry, looked up): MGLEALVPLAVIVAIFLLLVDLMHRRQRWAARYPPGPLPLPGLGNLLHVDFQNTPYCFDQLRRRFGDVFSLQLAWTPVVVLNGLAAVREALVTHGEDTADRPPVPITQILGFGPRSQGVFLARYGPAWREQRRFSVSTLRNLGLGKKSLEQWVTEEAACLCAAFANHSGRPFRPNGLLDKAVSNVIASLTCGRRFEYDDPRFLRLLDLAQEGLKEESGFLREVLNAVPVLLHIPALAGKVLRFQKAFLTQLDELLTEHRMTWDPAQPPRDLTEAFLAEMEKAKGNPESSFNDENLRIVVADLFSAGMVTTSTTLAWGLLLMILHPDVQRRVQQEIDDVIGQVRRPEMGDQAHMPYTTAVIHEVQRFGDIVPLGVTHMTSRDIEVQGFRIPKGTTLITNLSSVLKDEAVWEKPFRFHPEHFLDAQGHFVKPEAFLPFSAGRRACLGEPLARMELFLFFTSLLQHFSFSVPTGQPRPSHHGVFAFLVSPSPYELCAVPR
Chain of Cytochrome P450 2C19 (Homo sapiens) (P33261 whole entry, looked up): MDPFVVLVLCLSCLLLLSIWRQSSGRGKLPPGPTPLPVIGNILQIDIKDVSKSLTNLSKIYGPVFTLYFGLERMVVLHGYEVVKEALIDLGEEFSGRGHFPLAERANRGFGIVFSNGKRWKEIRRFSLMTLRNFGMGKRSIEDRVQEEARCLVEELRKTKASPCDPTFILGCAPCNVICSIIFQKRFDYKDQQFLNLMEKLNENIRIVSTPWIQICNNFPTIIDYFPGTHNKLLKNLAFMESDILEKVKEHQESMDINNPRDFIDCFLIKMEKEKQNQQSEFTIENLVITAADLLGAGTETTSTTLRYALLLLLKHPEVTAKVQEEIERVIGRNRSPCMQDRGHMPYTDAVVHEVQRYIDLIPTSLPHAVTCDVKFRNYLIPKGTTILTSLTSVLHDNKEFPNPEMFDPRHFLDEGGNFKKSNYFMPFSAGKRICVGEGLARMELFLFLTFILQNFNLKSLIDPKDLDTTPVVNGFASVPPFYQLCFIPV
Chain of Lysosomal acid glucosylceramidase (Homo sapiens) (P04062 whole entry, looked up): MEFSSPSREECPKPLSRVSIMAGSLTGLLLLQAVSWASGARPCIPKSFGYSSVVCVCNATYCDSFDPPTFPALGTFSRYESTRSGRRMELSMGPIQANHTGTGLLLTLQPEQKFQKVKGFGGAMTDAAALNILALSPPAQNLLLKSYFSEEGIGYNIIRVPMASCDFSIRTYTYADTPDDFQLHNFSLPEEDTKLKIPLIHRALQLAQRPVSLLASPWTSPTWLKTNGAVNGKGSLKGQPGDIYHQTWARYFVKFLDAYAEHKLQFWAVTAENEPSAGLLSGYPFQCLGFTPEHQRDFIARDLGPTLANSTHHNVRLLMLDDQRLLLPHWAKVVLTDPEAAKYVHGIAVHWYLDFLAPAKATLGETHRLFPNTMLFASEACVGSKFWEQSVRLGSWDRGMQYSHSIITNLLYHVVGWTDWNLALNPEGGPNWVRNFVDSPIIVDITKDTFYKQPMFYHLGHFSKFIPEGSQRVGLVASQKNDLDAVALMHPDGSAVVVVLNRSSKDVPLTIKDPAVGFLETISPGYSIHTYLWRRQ
Chain of 3',5'-cyclic-AMP phosphodiesterase 4B (Homo sapiens) (Q07343 whole entry, looked up): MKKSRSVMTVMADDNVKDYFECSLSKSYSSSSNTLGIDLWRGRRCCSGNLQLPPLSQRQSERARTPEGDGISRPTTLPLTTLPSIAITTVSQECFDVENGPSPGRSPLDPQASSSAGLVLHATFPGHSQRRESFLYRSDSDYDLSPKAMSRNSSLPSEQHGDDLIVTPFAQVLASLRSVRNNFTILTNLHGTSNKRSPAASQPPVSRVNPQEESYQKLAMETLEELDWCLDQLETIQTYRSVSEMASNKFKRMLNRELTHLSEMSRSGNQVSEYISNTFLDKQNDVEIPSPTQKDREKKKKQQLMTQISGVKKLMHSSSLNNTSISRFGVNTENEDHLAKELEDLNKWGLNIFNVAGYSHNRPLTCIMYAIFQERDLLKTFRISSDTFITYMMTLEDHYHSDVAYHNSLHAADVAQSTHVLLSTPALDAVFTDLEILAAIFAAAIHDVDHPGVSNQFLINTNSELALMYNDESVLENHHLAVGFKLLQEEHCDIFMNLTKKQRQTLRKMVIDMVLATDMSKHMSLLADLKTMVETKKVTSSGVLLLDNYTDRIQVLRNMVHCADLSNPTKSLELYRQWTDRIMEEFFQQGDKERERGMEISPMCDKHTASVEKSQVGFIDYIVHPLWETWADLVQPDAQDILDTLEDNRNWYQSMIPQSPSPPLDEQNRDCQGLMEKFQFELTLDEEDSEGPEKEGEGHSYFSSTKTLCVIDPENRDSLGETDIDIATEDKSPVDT
Chain of Cytochrome P450 1A2 (Homo sapiens) (P05177 whole entry, looked up): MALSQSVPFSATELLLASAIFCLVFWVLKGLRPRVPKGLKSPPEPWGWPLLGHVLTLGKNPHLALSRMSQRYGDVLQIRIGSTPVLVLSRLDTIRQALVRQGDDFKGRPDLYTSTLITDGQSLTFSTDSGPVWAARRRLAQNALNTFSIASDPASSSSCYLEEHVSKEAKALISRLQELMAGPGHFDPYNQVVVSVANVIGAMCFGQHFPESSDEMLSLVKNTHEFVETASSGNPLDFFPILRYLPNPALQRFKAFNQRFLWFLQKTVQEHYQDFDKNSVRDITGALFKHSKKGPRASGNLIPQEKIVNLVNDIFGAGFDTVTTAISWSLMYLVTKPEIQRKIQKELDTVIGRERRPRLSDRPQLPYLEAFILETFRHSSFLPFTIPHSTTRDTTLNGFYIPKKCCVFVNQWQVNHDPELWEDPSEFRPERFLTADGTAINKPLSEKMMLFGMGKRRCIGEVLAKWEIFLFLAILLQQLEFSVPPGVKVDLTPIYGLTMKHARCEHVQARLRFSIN
Chain of Cytochrome P450 2C9 (Homo sapiens) (P11712 whole entry, looked up): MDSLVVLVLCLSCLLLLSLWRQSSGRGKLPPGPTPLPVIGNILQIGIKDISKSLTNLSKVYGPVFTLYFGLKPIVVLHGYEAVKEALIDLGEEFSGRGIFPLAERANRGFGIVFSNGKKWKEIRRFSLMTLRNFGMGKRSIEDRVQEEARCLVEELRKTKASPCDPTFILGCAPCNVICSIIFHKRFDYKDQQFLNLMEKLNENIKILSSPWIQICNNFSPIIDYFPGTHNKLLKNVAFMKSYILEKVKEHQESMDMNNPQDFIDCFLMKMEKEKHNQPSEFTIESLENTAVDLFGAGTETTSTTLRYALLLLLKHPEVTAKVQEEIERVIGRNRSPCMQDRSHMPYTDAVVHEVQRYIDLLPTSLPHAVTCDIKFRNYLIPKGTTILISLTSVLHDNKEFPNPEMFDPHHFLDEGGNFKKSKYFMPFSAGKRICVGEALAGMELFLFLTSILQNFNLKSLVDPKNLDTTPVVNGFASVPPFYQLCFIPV

Take `CN(C)CCCc1c2ccccc2nc2ccc(Cl)cc12`: the Potency in assay [1] was above 11.4 µM; in assay [3] it was 3.98 µM (active); in [5] it was above 46 µM; in assay [6], above 9.22 µM; in [9], 1.58 µM (active). Besides, in assay [2], the activity change, negative = inhibition was 14.2%. The activity, negative = inhibition in assay [4] is 18.2%. Moreover, the Potency result in [7] and in [8] was “inactive” each time.
For the molecule `O=[N+]([O-])c1ccc(C2=Nn3c(nnc3-c3ccc(Cl)cc3)SC2)o1`, the Potency in assay [1] was above 11.4 µM; in [3], 0.158 µM (active); in [5], above 46 µM; in assay [6], above 9.22 µM; in [10] it was 2.51 µM (active). The activity change, negative = inhibition in assay [2] is 22.7%. Moreover, the activity, negative = inhibition in assay [4] is -6.24%. Further, the Potency result in [7] and in [8] was “inactive” throughout.
Take `Cc1ccc(C2=Nc3ccccc3S[C@@H](c3cccc([N+](=O)[O-])c3)C2)cc1`: the Potency was above 11.4 µM in assay [1]; 2 µM (active) in assay [3]; above 46 µM in assay [5]; above 9.22 µM in [6]; 3.98 µM (active) in assay [11]; 3.98 µM (active) in [10]. The activity change, negative = inhibition in assay [2] was -7.9%. Moreover, the activity, negative = inhibition in assay [4] is -8.15%. Also, the Potency result in [7], in assay [8] and in assay [12] was “inactive” throughout.
As to `CN1CCc2ccccc2[C@@H]1Cc1ccccc1NC(=O)c1sc2ccccc2c1Cl`, the Potency was above 11.4 µM in assay [1]; 5.01 µM (active) in [3]; above 46 µM in [5]; above 9.22 µM in assay [6]; 1.58 µM (active) in [11]; 0.0794 µM (active) in assay [9]. The Potency in assay [10] was 2.51 µM (active). Besides, the activity change, negative = inhibition in [2] was -4.19%. Further, the activity, negative = inhibition in [4] was 4.41%. Also, the Potency result in assay [7], in assay [8] and in [12] was “inactive” each time.
For the molecule `c1ccc2sc(SCSc3nc4ccccc4s3)nc2c1`, the Potency is above 11.4 µM in assay [1]; 3.98 µM (active) in assay [3]; above 46 µM in assay [5]; above 9.22 µM in [6]; 3.16 µM (active) in assay [11]; 1.26 µM (active) in [10]. Besides, in assay [2], the activity change, negative = inhibition was -1.38%. Further, in assay [4], the activity, negative = inhibition was 2.46%. The Potency entry in assay [7], in [8] and in assay [12] was “inactive” in each case.
Take `CCN(Cc1cc(Cl)cc(C)c1O)Cc1c(O)ccc2ccccc12`: the Potency in assay [1] was above 11.4 µM; in assay [3] it was 1 µM (active); in assay [5] it was above 46 µM; in [6] it was above 9.22 µM; in [9], 1.26 µM (active); in [10], 1.26 µM (active). Also, in assay [2], the activity change, negative = inhibition was -8.15%. In addition, the activity, negative = inhibition in assay [4] is 1.25%. Also, the Potency entry in assay [7] and in [8] was “inactive” each time.
In the case of `Cc1ccc(N[C@H](c2ccccc2)c2ccc3cccnc3c2O)cc1`, the Potency is above 11.4 µM in assay [1], above 46 µM in assay [5] and above 9.22 µM in [6]. For the same molecule, the activity change, negative = inhibition is -6.67% in [2] and -24.5% [at 2.29 µM] in assay [3]. Also, in [4], the activity, negative = inhibition is 3.71%. Besides, the Potency result in assay [7], in assay [8] and in [12] was “inactive” throughout.
Regarding `CO[C@@H]1/C=C\O[C@@]2(C)Oc3c(C)c(O)c4c(c3C2=O)C(=N[C@H]2CC[C@H](O)O[C@@H]2C)C=C(NC(=O)/C(C)=C\C(=O)[C@@H]2C[C@@H]2[C@@H](O)[C@H](C)[C@@H](O)[C@H](C)[C@H](OC(C)=O)[C@@H]1C)C4=O`, the Potency was above 11.4 µM in assay [1]; above 46 µM in [5]; above 9.22 µM in assay [6]; 1.26 µM (active) in assay [11]; 2.51 µM (active) in assay [10]. Also, the activity change, negative = inhibition in [2] was 26.3%. Also, the Potency entry in assay [3], in assay [7], in assay [8] and in [12] was “inactive” in each case. Besides, the activity, negative = inhibition in [4] is -2.6%.
Consider `Cc1cc(Cl)nc2ccc(Cc3ccc4nc(Cl)cc(C)c4c3)cc12`, for which the Potency in assay [1] is above 11.4 µM; in assay [5], above 46 µM; in assay [6], above 9.22 µM; in assay [11] it was 3.16 µM (active); in [10] it was 0.501 µM (active). Moreover, the activity change, negative = inhibition was -7.81% in [2] and -13.2% [at 2.29 µM] in assay [3]. Further, the activity, negative = inhibition in assay [4] was -4.37%. Further, the Potency entry in assay [7], in assay [8] and in assay [12] was “inactive” throughout.
In the case of `Cc1cc(Cc2cc(C)cc(C(C)(C)C)c2O)c(O)c(Cc2cc(C)cc(C(C)(C)C)c2O)c1`, the Potency in assay [1] is above 11.4 µM; in [5], above 46 µM; in assay [6], above 9.22 µM; in assay [13], 3.16 µM (active); in assay [10], 3.16 µM (active). Also, the activity change, negative = inhibition in assay [2] is -27.2%; in assay [3] it was -15.6% [at 2.29 µM]. Moreover, in assay [4], the activity, negative = inhibition is 6.72%. Also, the Potency entry in assay [7] and in assay [8] was “inactive” throughout.
Turning to `CN(Cc1cccc2ccccc12)Cc1cccc2ccccc12`, the Potency in assay [1] was above 11.4 µM; in assay [3] it was 3.16 µM (active); in assay [5], above 46 µM; in assay [6] it was above 9.22 µM; in [9] it was 0.398 µM (active); in [10], 1.58 µM (active). Besides, the activity change, negative = inhibition in assay [2] was 6.28%. The activity, negative = inhibition in assay [4] was -2.17%. For the same molecule, the Potency result in assay [7] and in assay [8] was “inactive” each time.
As to `c1ccc2c[n+](Cc3ccnc4ccccc34)ccc2c1`, the Potency in [1] was 8.58 µM (active); in assay [5] it was above 46 µM; in assay [6], above 9.22 µM; in [9], 3.16 µM (active). Further, the activity change, negative = inhibition was 12.4% in [2] and -21.8% [at 2.29 µM] in assay [3]. Further, the activity, negative = inhibition in assay [4] is -6.6%. Further, the Potency entry in assay [7], in [8] and in assay [12] was “inactive” each time.
As to `Oc1ccc2ccccc2c1Cc1c(O)ccc2ccccc12`, the Potency in assay [1] was above 11.4 µM; in assay [3] it was 3.98 µM (active); in [5], above 46 µM; in assay [6], above 9.22 µM; in assay [13] it was 2 µM (active); in [10], 0.316 µM (active). For the same molecule, in assay [2], the activity change, negative = inhibition is 0.512%. Moreover, the activity, negative = inhibition in assay [4] was -5.79%. Moreover, the Potency entry in [7] and in assay [8] was “inactive” throughout.
